Compounds with a hit are over-represented: about 6.1% of the library has one in this group of screens.
VP16 counter: inhibits Gal4-VP16 luciferase reporter, ROR gamma counter-screen; Drosophila S2 Gal4-VP16 UAS-luciferase, luminescence, 20 h; Potency, µM (doses to about 53.6 µM), inactives show at the top dose activity, negative = inhibition, most hits filed as inhibitors; actives 3.5% (n = 310,000);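 also: Gal4-VP16 expression switched on by copper sulfate through the metallothionein promoter; % is scaled to controls: 0 for no effect and ±100 for the full control effect; nearly all actives have a fitted effect of over 50% in size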
ATXN viability: cell viability loss in ATXN counter-screen; actives 0.49% (n = 400,000); S2 cells (HEK-293 line with an ATXN2-luciferase reporter) viability, CellTiter-Fluor protease fluorescence, 24 h; AID 651635; Potency, µM (top dose mostly 56.7 µM), hits mostly cytotoxic; also: nearly all actives have a fitted effect of over 40% in size
RORgamma inh: blocks mouse ROR gamma transcriptional activity; P51450; Drosophila S2 Gal4-RORgamma UAS-luciferase reporter, 20 h; Potency, µM (highest dose often 53.6 µM), inactives show at the highest dose activity change, negative = inhibition, most hits filed as inhibitors; actives 5.4% (n = 310,000); AID 2551; also: % is scaled to controls: 0 for no effect and ±100 for the full control effect; nearly all actives have a fitted effect of over 60% in size
Target sequence (P51450 whole entry, looked up, the tested form may be a part): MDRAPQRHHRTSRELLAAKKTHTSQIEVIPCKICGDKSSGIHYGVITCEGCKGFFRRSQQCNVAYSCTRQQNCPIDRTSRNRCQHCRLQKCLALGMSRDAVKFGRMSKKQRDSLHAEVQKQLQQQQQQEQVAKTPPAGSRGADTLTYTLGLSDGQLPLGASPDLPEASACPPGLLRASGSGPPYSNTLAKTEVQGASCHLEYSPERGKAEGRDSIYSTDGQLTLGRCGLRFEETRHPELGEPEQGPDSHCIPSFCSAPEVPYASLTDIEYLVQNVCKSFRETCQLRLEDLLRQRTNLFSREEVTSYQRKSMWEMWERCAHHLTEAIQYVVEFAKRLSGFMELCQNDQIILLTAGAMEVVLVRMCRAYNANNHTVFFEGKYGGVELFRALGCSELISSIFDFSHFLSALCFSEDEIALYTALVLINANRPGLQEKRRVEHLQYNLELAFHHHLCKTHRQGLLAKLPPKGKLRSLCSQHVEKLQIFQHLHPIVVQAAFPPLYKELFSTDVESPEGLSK
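Using a luciferase readout, inhibitors were identified by reduced reporter activity in Drosophila cells coexpressing a copper-inducible Gal4–ROR gamma fusion and UAS-driven Photinus luciferase, incubated 20 hr after 700 uM copper sulfate.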
ATXN2 expr inh: ATXN2 expression inhibition; Potency, µM (top dose mostly 57 µM), inactives show at the highest dose activity change, negative = inhibition, most hits filed as inhibitors; actives 0.72% (n = 360,000); HEK-293 ATXN2-luciferase reporter, luminescence, 24 h; AID 1745845; also: % is scaled to controls: 0 for no effect and ±100 for the full control effect; nearly all actives have a fitted effect of over 55% in size
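qHTS (up to 57 uM final) was run with 24 h compound exposure of reporter cells at 37 °C. Each well was multiplexed: SteadyGlo luminescence measured ATXN2-luciferase expression after a fluorogenic Gly-Phe-AFC viability readout (25 uM final).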
TGFb SMAD3 inh: blocks TGF-b signaling | HepG2 CAGA-GFP TGF-b/SMAD3 reporter, GFP fluorescence, 18 h; TGF-beta stimulated, 500 pg/mL final | Potency, µM (titrated, usually from 46.1 µM), without a hit: top-dose activity, negative = inhibition, most hits filed as inhibitors | actives 1.2% (n = 410,000); also: % is scaled to controls: 0 for no effect and ±100 for the full control effect; nearly all actives have a fitted effect of over 65% in size
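Read-out: total well GFP (ex488/em500-530) summed from mean per-cell fluorescence. Cells: HEPG2 CAGA-GFP, 1% FBS DMEM, 18 h at 37 degrees C with 500 pg/mL final TGF-beta. Unstimulated wells served as the full-inhibition control; stimulated DMSO wells = 0%.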
HepG2 viability: HepG2 cytotoxicity, counter-screen for TGF-b inhibitors. HepG2 CAGA-GFP viability, ATP luminescence, 18 h. Potency, µM (series often up to 46.1 µM), without a hit: top-dose activity change, negative = cytotoxicity, actives largely listed as cytotoxic. actives 0.76% (n = 410,000). AID 588856
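HepG2 CAGA-GFP cells (1000/well, DMEM with 1% FBS) received compound, then TGF-beta at 500 pg/mL final, and were incubated 18 hours at 37 degrees C. Viability was read by CellTiter-Glo luminescence. Media-only wells were set as complete cell-killing and DMSO as no toxicity.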
Numbers without * were called inactive; i = inactive; ? = inconclusive; / = no result shown; [ ] = dose if it differs, or a comment. Calls follow the shape of the dose curve; as a rule, active = well fitted curve in the direction sought with a large enough effect; inconclusive = small, poorly fitted or top-dose-only effect, or another doubt; inactive = no such curve, though single readings can be large; an effect the other way counts as inactive or inconclusive. Potency is read from the fitted curve at half-maximal effect.

SMILES	VP16 counter	ATXN viability	RORgamma inh	ATXN2 expr inh	TGFb SMAD3 inh	HepG2 viability
O=C(NC(c1ccc(-c2ccccc2)cc1)c1cnccn1)C1CCN(Cc2ccc(Cl)c(Cl)c2)CC1 (stereo not given)	/	?	/	0.0%	?	-34.8%
Cc1cc2oc(=O)c(CC(=O)NCCCO)c(C)c2c2occ(C(C)(C)C)c12	?	i	18.2%	4.7%	-29.7%	-26.9%
COc1cccc(-c2csc(NNC(=O)c3cccs3)n2)c1	10µM*	i	2.24µM*	/	-17.3%	-9.4%
S=C(NCCCc1ccccc1)NCc1ccccc1	11.2µM*	i	6.31µM*	1.3%	?	-34.3%
COc1c(Cl)cc(Cl)cc1/C=N/NC(=O)c1nnn(-c2nonc2N)c1CN1CCC(C)CC1	-2.6%	i	-25.8%	-7.6%	-5.3%	-8.1%
COc1ccc(-c2cc(C(=O)O)n(Cc3ccccc3)n2)cc1	/	i	/	16.0%	0.0%	11.4%
CCOC(=O)C(C(=O)OCC)C(Nc1ccc(Br)cc1)c1ccccc1 (stereo not given)	?	i	11.2µM*	-24.8%	?	11.2µM*
CN(c1ccccc1)c1nc(N)c([N+](=O)[O-])c(N2CCCC2)n1	?	i	?	47.5%	-16.0%	-22.1%
COc1ccc(NC(=O)CCS(=O)(=O)c2nc(-c3cccs3)cc(C(F)(F)F)n2)cc1	/	/	/	/	10µM*	-88.7%
CCc1cccc(C)c1NC(=O)CSc1n[nH]c(-c2ccccc2)n1	/	/	/	/	-32.4%	-27.8%
CCc1ccc(-c2nn(CC(=O)NC3CCCCC3)c3c2cnc2ccc(OC)cc23)cc1	/	?	/	-5.8%	-3.3%	3.4%
COc1ccc(Br)cc1/C=C/C(=O)NC(=S)Nc1ccc(CN2CCOCC2)cc1	4.47µM*	?	1.78µM*	/	-13.8%	-16.3%
CC(C)C(N)c1csc(NC(=O)Nc2ccc(OC(F)(F)F)cc2)n1 (stereo not given)	/	20µM*	/	?	20µM*	20µM*
Cc1cccc(-c2nsc(SCC(=O)Nc3nccs3)n2)c1	-14.3%	i	11.2µM*	-5.8%	-15.7%	-11.9%
Cc1cccc(-c2n[nH]c(=S)n2/N=C/c2ccc(C)s2)c1	5.62µM*	i	11.2µM*	15.2%	-7.7%	-24.0%
COc1cccc(/C=N/NC(=O)c2cc3cc([N+](=O)[O-])ccc3s2)c1O	2.51µM*	/	1.41µM*	?	0.0%	10µM*
COc1ccc(C(=O)NCC2Cc3cccc(-c4ccc(S(C)(=O)=O)cc4)c3O2)c(OC)n1 (stereo not given)	/	i	/	/	/	/
CC1S/C(=N/N=C/c2cccc([N+](=O)[O-])c2)NC1=O (stereo not given)	-9.0%	i	7.0%	/	8.1%	-0.4%
CCOC(=O)C1=C(NC(=S)NC(=O)c2ccccc2)c2ccccc2CC1C(C)C (stereo not given)	3.0%[0.365 µM]	i	3.98µM*	-24.4%	-3.2%	-18.7%
Cn1cc(S(=O)(=O)N2CCCCC2)cc1C(=O)N1CCN(c2ccc(F)cc2)CC1	/	i	/	6.1%	?	3.9%
CSc1ccc(CN2CCC(CO)(Cc3ccc(Cl)cc3)CC2)cc1	-0.7%	?	-23.2%	?	22.4µM*	-156.3%
CCCCCCCCCCCCCCCCCCN(C)C	/	i	/	5.0%	/	/
CN(c1ccccc1)c1nc(N2CCCC2)nc(-n2ccnc2)n1	11.2µM*	i	4.47µM*	-0.5%	21.1%	-25.8%
Cc1ccc(NC(=O)c2ccc(CN3CC(=O)N4CCCCC4C3=O)cc2)cc1 (stereo not given)	/	/	/	/	-1.2%	-1.0%
COc1ccc2nc(C)cc(N3CCN(c4ccccc4)CC3)c2c1	-14.0%	i	14.1µM*	-36.2%	?	-25.8%
SMILES	VP16 counter	ATXN viability	RORgamma inh	ATXN2 expr inh	TGFb SMAD3 inh	HepG2 viability
COc1ccc(NCc2cccn2-c2nnc(N3CCCCC3)s2)cc1OC	/	i	/	5.0%	-3.9%	-22.3%
Cc1cc(C(=O)NNC(=O)c2ccc(Cl)cc2)c2ccccc2n1	/	i	/	-3.6%	6.3%	-19.5%
CS(=O)(=O)c1ccc(C(=O)OCC(=O)NCC2CCCO2)cc1[N+](=O)[O-] (stereo not given)	/	/	/	/	?	-51.8%
Oc1ccc(O)c(-c2cnns2)c1	?	i	3.16µM*	9.5%	9.4%	-0.7%
Cc1ccc(/C=N/n2c(-c3ccncc3)n[nH]c2=S)s1	-2.2%	i	?	3.8%	-0.6%	12.7%
CCOC(=O)COc1ccc2ccccc2c1/C=C/[N+](=O)[O-]	6.31µM*	14.1µM*	12.6µM*	?	5.01µM*	5.62µM*
CN(C)CCCOC1(Cc2ccccc2)CCCCCC1	/	i	/	-8.4%	/	/
CCOC(=O)N1CCc2c(sc3c2c(=O)n(-c2ccccc2)c(=O)n3CC(=O)Nc2ccc(OC)cc2OC)C1	/	i	/	-1.6%	17.8%	-2.3%
CC(C)C[C@H](NC(=O)c1nc[nH]c1C(=O)NCC(=O)OC(C)(C)C)C(=O)OC(C)(C)C	?	?	7.08µM*	0.0%	?	-14.5%
Cc1cccc(NC(=S)NCc2ccco2)c1C	11.2µM*	i	7.94µM*	3.8%	-12.2%	-20.4%
Cc1ccc(CCC(=O)Nc2ncc(Cc3cccc(Cl)c3Cl)s2)o1	?	?	35.5µM*	0.4%	?	0.8%
c1ccc(Cc2nnc3sc(-c4ccccn4)nn23)cc1	0.2%	i	-30.9%	16.1%	-20.9%	-16.7%
O=C(COc1ccccc1Cl)Nc1ccc(Cl)c(-c2nc3ccccc3o2)c1	/	i	/	12.6%	-16.5%	6.2%
CNc1nc2ccccc2n1/N=C/c1cccc(OC)c1OC	-22.2%	i	12.6µM*	5.6%	2.9%	-25.1%
O=C(O)c1ccc2c3c(ncnc13)-c1ccccc1C2=O	-18.1%	i	?	?	0.794µM*	1µM*
NCCC[C@H](N)C(=O)O	/	i	/	/	/	/
Cn1nc(C(=O)Oc2cc(=O)n(C)c3ccccc23)c2ccccc2c1=O	0.3%	0.224µM*	25.8%	/	-2.5%	-3.6%

Assay outcomes from PubChem BioAssay.
